Experimental findings from PubChem BioAssay (Tox21) are described below.

Several values for one entry are separate records, joined by “and”; a condition that tells them apart may be missing. Identical values can stand only once. Records with an inconclusive call do not appear. Some structures have more than one record in an assay (separate samples or runs), and their calls can disagree. Activity calls are given as the source filed them. Unless noted, calls come from the whole dose curve; as a rule, active = well fitted curve in the direction sought with a large enough effect in the repeat runs; inconclusive = weak or mixed curves; inactive = no such curve, though single readings can be large; an effect the other way counts as inactive or inconclusive.

Assay [1] in a line: qHTS assay to identify small molecule antagonists of the glucocorticoid receptor (GR) signaling pathway - cell viability counter screen (AID 720693). Note: nearly all actives have a fitted effect of over 55% in size. On the technique in general: In qHTS, concentration-response curves come from the screen itself.
The nature of assay [2]: qHTS assay for identifying genotoxic compounds that show differential cytotoxicity against isogenic chicken DT40 cell lines with known DNA damage response pathways - wild type cell line (AID 743012). Note: nearly all actives have a fitted effect of over 60% in size. Note: potency is the fitted concentration of half-maximal effect. In short, it runs like this: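 Viability by ATP luminescence (CellTiter-Glo, 30 min RT) after 40 h compound treatment at 37 C/5% CO2, using 300 parental DNA repair-proficient DT40 cells per well.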

Assay [3] is described as follows: qHTS assay for identifying genotoxic compounds that show differential cytotoxicity against isogenic chicken DT40 cell lines with known DNA damage response pathways - Rev3 mutant cell line (AID 743014). Note: nearly all actives have a fitted effect of over 55% in size. Note: potency is the fitted concentration of half-maximal effect.
Assay [4] in a line: qHTS assay for identifying genotoxic compounds that show differential cytotoxicity against isogenic chicken DT40 cell lines with known DNA damage response pathways - Rad54/Ku70 mutant cell line (AID 743015). Note: nearly all actives have a fitted effect of over 60% in size. Note: potency is the fitted concentration of half-maximal effect.
Assay [5] can be described thus: qHTS assay to identify small molecule antagonists of the androgen receptor (AR) signaling pathway - cell viability counter screen (AID 743033; note: nearly all actives have a fitted effect of over 45% in size).
The target of assay [6] is Androgen receptor (Homo sapiens) (UniProt P10275). The experiment in a line: qHTS assay to identify small molecule antagonists of the androgen receptor (AR) signaling pathway (AID 743035; active = well fitted inhibition curve with a large enough effect in the signal ratio in the repeat runs, not every such curve was filed as active; the % refers to the signal ratio; note: potency is the fitted concentration of half-maximal effect). In short, it runs like this: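 Antagonist mode: AR-bla HEK293 cells co-treated with test compounds and agonist R1881 for 16 h at 37C, 5% CO2. Beta-lactamase activity read as FRET fluorescence after 2 h room-temperature substrate loading.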

For assay [7] the target is unchanged. As to the kind of experiment: qHTS assay to identify small molecule agonists of the androgen receptor (AR) signaling pathway using the MDA cell line (AID 743040; note: nearly all actives have a fitted effect of over 20% in size). The gist of the method:
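Agonist activity is measured as luciferase luminescence in human MDA-kb2 cells whose MMTV reporter responds to both AR and GR. Compounds in DMSO incubate 16 h at 37C, 0% CO2, and ONE-Glo is read after 30 min.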

Assay [8] in a line: qHTS assay to identify small molecule antagonists of the androgen receptor (AR) signaling pathway using the MDA cell line - cell viability counter screen (AID 743041; note: nearly all actives have a fitted effect of over 45% in size). In short, it runs like this:
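qHTS viability read-out; MDA-kb2 AR-luc; R1881-stimulated; 16 h exposure at 37C, 0% CO2; CellTiter-Fluor, 30 min; fluorescence intensity.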

In assay [9] the target is Androgen receptor (Homo sapiens) (UniProt P10275). As to the kind of experiment: qHTS assay to identify small molecule antagonists of the androgen receptor (AR) signaling pathway using the MDA cell line (AID 743042; note: nearly all actives have a fitted effect of over 55% in size). In short, it runs like this: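 MDA-kb2 cells (human breast carcinoma, stably carrying an MMTV-luciferase reporter responsive to AR and GR) were plated at 3,000 cells/well and preincubated 5 hr at 37C, then given compound plus R1881 agonist for 16 h. ONE-Glo luminescence was read.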

Assay [10] in a line: qHTS assay to identify small molecule antagonists of the thyroid receptor (TR) signaling pathway - cell viability counter screen (AID 743064). Note: nearly all actives have a fitted effect of over 50% in size. Note: potency is the fitted concentration of half-maximal effect. In short, it runs like this:
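Fluorescence from CellTiter-Fluor, added after 23.5 h exposure at 37 °C, reported viability of GH3.TRE-Luc cells co-treated with compound and 1 nM T3. Measured in the same wells as the luciferase TR readout.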

Assay [11] is described as follows: qHTS assay to identify small molecule antagonists of the thyroid receptor (TR) signaling pathway (AID 743065). Note: nearly all actives have a fitted effect of over 55% in size. Note: potency is the fitted concentration of half-maximal effect. The gist of the method:
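GH3.TRE-Luc rat pituitary cells carrying two TR response elements driving luciferase were plated for 4 h, given compound plus 1 nM T3 (final), and incubated 23.5 h at 37 C. ONE-Glo luminescence measured reporter inhibition; CellTiter-Fluor fluorescence tracked cytotoxicity.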

Assay [12] concerns thyroid hormone receptor (rat, GH3 cells). The experiment in a line: qHTS assay to identify small molecule agonists of the thyroid receptor (TR) signaling pathway (AID 743066; calls by dose curve).
In assay [13] the target is Estrogen receptor (Homo sapiens) (UniProt P03372). The experiment in a line: qHTS assay to identify small molecule antagonists of the estrogen receptor alpha (ER-alpha) signaling pathway (AID 743069; active = well fitted curve in the direction sought with a large enough effect in the signal ratio in the repeat runs, not every such curve was filed as active; the % refers to the signal ratio; note: potency is the fitted concentration of half-maximal effect). In short, it runs like this: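 Screening used a UAS-driven beta-lactamase reporter integrated into HEK293 cells expressing ER-alpha, stimulated with 17beta-estradiol alongside test compounds over 18 hr at 37C; signal came from LiveBLAzer B/G FRET fluorescence.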

Assay [14] is described as follows: qHTS assay to identify small molecule antagonists of the estrogen receptor alpha (ER-alpha) signaling pathway - cell viability counter screen (AID 743074; calls by dose curve; note: nearly all actives have a fitted effect of over 45% in size).
The target in assay [15] is Estrogen receptor (Homo sapiens) (UniProt P03372). As to the kind of experiment: qHTS assay to identify small molecule agonists of the estrogen receptor alpha (ER-alpha) signaling pathway (AID 743075; calls by dose curve).
For assay [16] the target is unchanged. The experiment in a line: qHTS assay to identify small molecule agonists of the estrogen receptor alpha (ER-alpha) signaling pathway using the BG1 cell line (AID 743079). Note: nearly all actives have a fitted effect of over 20% in size.
Assay [17] can be described thus: qHTS assay to identify small molecule antagonists of the estrogen receptor alpha (ER-alpha) signaling pathway using the BG1 cell line (AID 743080; calls by dose curve;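 note: BG1 cells stimulated with 17beta-estradiol alongside compound; nearly all actives have a fitted effect of over 25% in size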; note: potency is the fitted concentration of half-maximal effect). The gist of the method:
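Readout is ONE-Glo luminescence, taken 30 min at room temperature after reagent addition, preceded by a CellTiter-Fluor viability read; BG1-Luc-4E2 cells had received compound and 17beta-estradiol for 21.5 h at 37 C.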

Assay [18] is described as follows: qHTS assay to identify small molecule antagonists of the estrogen receptor alpha (ER-alpha) signaling pathway using the BG1 cell line - cell viability counter screen (AID 743081).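 Note: compound given together with 17beta-estradiol as the ER stimulus; series mostly up to about 70 µM; nearly all actives have a fitted effect of over 45% in size.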
The next assay concerns the target Aromatase (Homo sapiens) (UniProt P11511). As to the kind of experiment: qHTS assay to identify aromatase inhibitors (AID 743083).
The target of assay [19] is Androgen receptor (Homo sapiens) (UniProt P10275). As to the kind of experiment: qHTS assay to identify small molecule agonists of the androgen receptor (AR) signaling pathway (AID 743036; active = well fitted activation curve with a large enough effect in the signal ratio in the repeat runs, with a control signal flat, not every such curve was filed as active; the % refers to the signal ratio). The gist of the method: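 Fluorescence from a beta-lactamase FRET substrate served as read-out in AR-UAS-bla GripTite HEK293 cells. Cells were treated with DMSO-dissolved compounds for 16 h at 37C, then with LiveBLAzer B/G substrate for 2 h at room temperature.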

Sequence of Androgen receptor (Homo sapiens) (P10275 whole entry, looked up): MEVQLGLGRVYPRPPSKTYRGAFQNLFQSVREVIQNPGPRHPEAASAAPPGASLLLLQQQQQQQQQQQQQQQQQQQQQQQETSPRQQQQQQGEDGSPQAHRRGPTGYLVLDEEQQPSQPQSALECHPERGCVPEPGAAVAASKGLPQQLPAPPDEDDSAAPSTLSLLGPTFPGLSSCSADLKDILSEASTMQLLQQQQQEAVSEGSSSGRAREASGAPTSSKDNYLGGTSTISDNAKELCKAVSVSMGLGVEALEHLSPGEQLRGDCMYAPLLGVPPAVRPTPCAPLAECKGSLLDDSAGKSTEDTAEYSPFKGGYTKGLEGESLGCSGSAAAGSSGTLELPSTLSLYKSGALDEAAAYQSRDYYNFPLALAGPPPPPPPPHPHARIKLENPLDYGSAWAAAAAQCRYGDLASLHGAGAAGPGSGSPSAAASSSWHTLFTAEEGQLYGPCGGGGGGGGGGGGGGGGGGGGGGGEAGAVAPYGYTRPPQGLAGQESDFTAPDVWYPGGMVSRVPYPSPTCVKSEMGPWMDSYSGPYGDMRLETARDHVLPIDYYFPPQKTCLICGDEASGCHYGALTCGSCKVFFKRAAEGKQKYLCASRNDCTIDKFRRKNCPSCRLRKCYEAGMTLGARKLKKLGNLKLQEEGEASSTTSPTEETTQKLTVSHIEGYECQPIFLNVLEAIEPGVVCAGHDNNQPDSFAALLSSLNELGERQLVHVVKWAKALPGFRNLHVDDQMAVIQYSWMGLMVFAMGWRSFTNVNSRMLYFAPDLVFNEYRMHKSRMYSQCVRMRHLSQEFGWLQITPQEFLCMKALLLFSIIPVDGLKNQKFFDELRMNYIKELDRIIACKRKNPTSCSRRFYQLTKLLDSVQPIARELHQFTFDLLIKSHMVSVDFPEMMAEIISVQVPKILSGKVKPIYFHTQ
Sequence of Aromatase (Homo sapiens) (P11511 whole entry, looked up): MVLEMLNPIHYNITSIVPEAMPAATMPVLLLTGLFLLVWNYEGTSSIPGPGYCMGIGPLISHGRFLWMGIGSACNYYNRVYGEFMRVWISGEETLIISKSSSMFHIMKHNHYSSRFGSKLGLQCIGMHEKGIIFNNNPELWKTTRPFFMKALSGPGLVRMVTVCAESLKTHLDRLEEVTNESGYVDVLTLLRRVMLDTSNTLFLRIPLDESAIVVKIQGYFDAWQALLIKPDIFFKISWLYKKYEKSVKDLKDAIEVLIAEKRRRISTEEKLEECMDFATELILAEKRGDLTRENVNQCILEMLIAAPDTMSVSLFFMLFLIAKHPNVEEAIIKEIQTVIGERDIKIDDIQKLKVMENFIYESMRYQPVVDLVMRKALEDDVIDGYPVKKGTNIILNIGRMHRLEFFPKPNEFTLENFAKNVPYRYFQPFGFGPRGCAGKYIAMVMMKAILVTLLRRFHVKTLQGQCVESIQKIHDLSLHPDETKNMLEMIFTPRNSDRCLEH
Sequence of Estrogen receptor (Homo sapiens) (P03372 whole entry, looked up): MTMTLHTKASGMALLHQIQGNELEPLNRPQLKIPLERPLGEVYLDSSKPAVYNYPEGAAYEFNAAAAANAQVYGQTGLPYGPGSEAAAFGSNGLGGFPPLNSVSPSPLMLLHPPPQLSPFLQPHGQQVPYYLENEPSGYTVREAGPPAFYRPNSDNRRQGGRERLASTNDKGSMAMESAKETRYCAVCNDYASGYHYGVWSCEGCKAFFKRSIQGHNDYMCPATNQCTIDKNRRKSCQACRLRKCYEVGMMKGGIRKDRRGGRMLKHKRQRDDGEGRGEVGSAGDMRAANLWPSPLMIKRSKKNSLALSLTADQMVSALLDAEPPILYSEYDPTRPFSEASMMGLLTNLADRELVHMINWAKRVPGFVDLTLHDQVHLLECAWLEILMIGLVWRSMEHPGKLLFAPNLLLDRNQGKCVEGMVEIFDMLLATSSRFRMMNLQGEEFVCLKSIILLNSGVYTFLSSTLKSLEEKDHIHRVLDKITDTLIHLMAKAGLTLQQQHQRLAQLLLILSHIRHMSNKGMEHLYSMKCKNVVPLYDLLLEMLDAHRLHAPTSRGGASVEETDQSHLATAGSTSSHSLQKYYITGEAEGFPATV

`COc1cc2c(c(OC)c1OC)-c1ccc(OC)c(=O)cc1[C@@H](NC(C)=O)CC2`: the Potency entry in assay [1], in assay [7], in assay [8], in [9], in [15] and in [16] was “inactive” each time. Further, the Potency result (in assay [18]; with Aromatase (Homo sapiens)) was “inactive” throughout. Further, the Potency in assay [2] is 66.8 nM (active) and 13.5 nM (active) and 7.7 nM (active); in assay [3] it was 66.8 nM (active) and 12 nM (active) and 7.7 nM (active); in assay [4], 84.1 nM (active) and 10.7 nM (active) and 7.7 nM (active); in [6], 60.1 nM (active); in assay [10], 1.19 µM (active) and 172 nM (active); in assay [11] it was 531 nM (active) and 135 nM (active) and 96.9 nM (active). Besides, the Potency is 15.3 nM [inhibitor] (active) and inactive in [13]; 119 nM (active) and 42.7 nM (active) and 86.3 nM (active) in assay [17]. For the same compound, the compound was classed as inactive in [5], in [12] and in [14].
Take `CN(C)Cc1cc(CN(C)C)c(O)c(CN(C)C)c1`: the Potency result in assay [1], in [2], in assay [3], in [6], in assay [7] and in assay [8] was “inactive” each time. In addition, the Potency entry in [9], in assay [10], in assay [11], in [13], in [15] and in [16] was “inactive” throughout. The Potency result (in assay [17]; in [18]; with Aromatase (Homo sapiens)) was “inactive” each time. The outcome in [5], in assay [19], in assay [12] and in assay [14] was inactive.
For `CC(=O)Oc1ccccc1C(=O)O`, the Potency result in [1], in assay [2], in assay [3], in assay [4], in assay [6] and in [7] was “inactive” throughout. Moreover, the Potency result in assay [8], in [9], in [10], in assay [13], in assay [15] and in assay [16] was “inactive” each time. The Potency result (in assay [17]; in assay [18]; with Aromatase (Homo sapiens)) was “inactive” each time. Besides, the result in [19] and in [14] was inactive.
As to `C=C(C)C(N)=O`, the Potency result in assay [1], in assay [2], in assay [3], in assay [8], in assay [10] and in [11] was “inactive” in each case. The Potency entry (in assay [13]; in [15]; in [16]; in assay [17]; in [18]; in the assay with Aromatase (Homo sapiens)) was “inactive” throughout. The compound was called inactive in [5], in assay [12] and in [14].
With `CCN(CC)CCOC(=O)c1ccc(N)cc1`, the Potency entry in [1], in assay [2], in assay [3], in [4], in [8] and in assay [10] was “inactive” throughout. For the same compound, the Potency entry (in [11]; in [18]; with Aromatase (Homo sapiens)) was “inactive” in each case. Also, the result in assay [12] and in [14] was inactive.
On to `COc1ccc(O)cc1`, for which the Potency result in assay [1], in assay [2], in [3], in assay [4], in assay [6] and in [7] was “inactive” in each case. Besides, the Potency result (in [8]; in assay [9]; in assay [10]; in assay [11]; in assay [18]; with Aromatase (Homo sapiens)) was “inactive” in each case. Moreover, the call in assay [19], in [12] and in [14] was inactive.
`C=C(C)OC(C)=O`: the Potency entry in assay [1], in [2], in assay [3], in [4], in [8] and in assay [11] was “inactive” each time. Besides, the Potency result (in assay [13]; in assay [15]; in assay [16]; in [17]; in assay [18]; with Aromatase (Homo sapiens)) was “inactive” throughout. Further, the compound was called inactive in [12] and in [14].
